Structures are written as SMILES. Records with an inconclusive call do not appear. A call without a number means that no potency is given here. Some structures have more than one record in an assay (separate samples or runs), and their calls can disagree. Active and inactive are the calls of the source. Calls come from the whole dose curve.
Potency is the fitted concentration of half-maximal effect.

5-hydroxytryptamine receptor 2A (Homo sapiens), sequence (P28223 whole entry, looked up): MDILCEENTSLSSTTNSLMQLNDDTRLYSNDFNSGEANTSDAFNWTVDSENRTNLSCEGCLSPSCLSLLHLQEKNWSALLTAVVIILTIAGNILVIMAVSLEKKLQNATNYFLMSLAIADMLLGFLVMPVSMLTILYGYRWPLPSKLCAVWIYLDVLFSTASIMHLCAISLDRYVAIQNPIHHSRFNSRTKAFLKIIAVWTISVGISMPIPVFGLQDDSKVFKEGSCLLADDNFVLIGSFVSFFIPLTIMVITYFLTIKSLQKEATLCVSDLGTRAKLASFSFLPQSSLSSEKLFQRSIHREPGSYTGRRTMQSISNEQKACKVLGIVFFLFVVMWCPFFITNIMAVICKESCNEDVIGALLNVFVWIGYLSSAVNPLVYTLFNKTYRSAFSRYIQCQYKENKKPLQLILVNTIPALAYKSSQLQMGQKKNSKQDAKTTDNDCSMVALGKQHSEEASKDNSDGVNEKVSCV
Muscarinic acetylcholine receptor M1 (Homo sapiens), sequence (P11229 whole entry, looked up): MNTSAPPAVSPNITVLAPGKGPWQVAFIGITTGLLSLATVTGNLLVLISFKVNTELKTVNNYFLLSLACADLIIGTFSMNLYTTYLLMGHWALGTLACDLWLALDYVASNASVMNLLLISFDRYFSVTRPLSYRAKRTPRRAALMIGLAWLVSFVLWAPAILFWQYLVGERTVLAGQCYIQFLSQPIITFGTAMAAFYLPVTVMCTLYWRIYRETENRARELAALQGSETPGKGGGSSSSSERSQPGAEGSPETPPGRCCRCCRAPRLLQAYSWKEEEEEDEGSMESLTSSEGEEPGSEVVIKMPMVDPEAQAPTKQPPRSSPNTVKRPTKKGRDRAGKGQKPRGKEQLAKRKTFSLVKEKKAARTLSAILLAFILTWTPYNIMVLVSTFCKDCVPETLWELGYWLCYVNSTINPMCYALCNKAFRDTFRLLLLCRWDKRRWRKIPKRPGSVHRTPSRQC

In one assay the target is 5-hydroxytryptamine receptor 2A (Homo sapiens) (UniProt P28223). Description: 5-hydroxytryptamine receptor 2A (HTR2A) small molecule agonists, cell-based qHTS assay (AID 1963587). Note: nearly all actives have a fitted effect of over 30% in size. As to conditions: HTR2A-CHO cells, calcium flux fluorescence, agonist mode; series mostly up to 76.8 µM. The procedure, abridged:
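HTR2A-CHO cells, plated 18 h at 37 C/5% CO2, dye-loaded 1 h at 37 C; compounds in DMSO added by pin tool (agonist mode). Intracellular calcium flux read as kinetic fluorescence on FDSS over 2 min at 1 s intervals.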
Background: qHTS replaces the single test concentration by a dilution series.
Take `S=C=NCCc1ccccc1`: the Potency entry is “inactive”.
The same measure, in the same setting: next, `Clc1cc(Cl)c(-c2cc(Cl)c(Cl)cc2Cl)cc1Cl`: “inactive”.
Still for that read-out and setting: to `Cc1nc2ccccc2c(=O)n1-c1ccccc1Cl` belongs “inactive”.
Same read-out and setting: to `ClC1=C(Cl)[C@]2(Cl)[C@H]3[C@H]([C@@H]4C=C[C@H]3C4)[C@@]1(Cl)C2(Cl)Cl` belongs “inactive”.
For `CC(C)[C@@H](C(=O)O[C@@H](C#N)c1cccc(Oc2ccccc2)c1)c1ccc(Cl)cc1`, the Potency result is “inactive”.
Same read-out and setting: to `O=C(Cl)c1ccc(Cl)cc1` belongs “inactive”; to `Nc1ccc([N+](=O)[O-])cc1Cl`, “inactive”; to `CCCCP(CCCC)CCCC`, “inactive”.
Still for that read-out and setting: next, `CC(C)c1c(CN(C)C(C)Cc2ccccc2)n(C)n(-c2ccccc2)c1=O` (stereo not drawn): “inactive”.
Still for that read-out and setting: next, `ClC1=C(Cl)[C@]2(Cl)[C@H]3[C@H]([C@H]4C=C[C@H]3C4)[C@@]1(Cl)C2(Cl)Cl`: “inactive”; `CC(=O)[O-].CC(=O)[O-].O.O.[Cd+2]`: 27.2 µM (active); `CN1C(=O)[C@@H](NC(=O)c2cc3ccccc3[nH]2)N=C(c2ccccc2)c2ccccc21`: “inactive”.
For the compound `O=NN(CCO)CCO`, the Potency result is “inactive”.
For `CCOC(=O)C(Cl)Cc1cc(-n2nc(C)n(C(F)F)c2=O)c(F)cc1Cl` (stereo not drawn), the Potency result was “inactive”.
On the same count and under the same terms, to `[O-][Br+2]([O-])O` belongs “inactive”; to `Nc1c(Cl)c(F)nc(OCC(=O)O)c1Cl`, “inactive”.
Same read-out and setting: to `OC(Cc1ccccc1Cl)(Cn1[nH]cnc1=S)C1(Cl)CC1` (stereo not drawn) belongs 38.9 µM (active).
Turning to `N#CC(C#N)=C(C#N)C#N`, the Potency entry was “inactive”.
On the same count and under the same terms, to `COCC(C)N(C(=O)CCl)c1c(C)csc1C` (stereo not drawn) belongs “inactive”; to `CCOc1cc(Oc2ccc(C(F)(F)F)cc2Cl)ccc1[N+](=O)[O-]`, “inactive”; to `CC(Cc1ccccc1)NCCn1cnc2c1c(=O)n(C)c(=O)n2C` (stereo not drawn), “inactive”.
Same read-out and setting: to `CC1(C)C(C(=O)OC(C#N)c2cccc(Oc3ccccc3)c2)C1(C)C` (stereo not drawn) belongs 39.2 µM (active) and inactive.
The same measure, in the same setting: to `C=C(C)C(=O)[O][Sn]([CH2]CCC)([CH2]CCC)[CH2]CCC` belongs 9.77 µM (active).
As to `CCCN(CC1CC1)c1c([N+](=O)[O-])cc(C(F)(F)F)cc1[N+](=O)[O-]`, the Potency entry was “inactive”.
On to `COC1=CC(=O)O[C@@H](/C=C/c2ccc3c(c2)OCO3)C1`, for which the Potency entry was “inactive”.
With `Brc1ccc(Oc2ccc(Br)cc2Br)c(Br)c1`, the Potency result is “inactive”.
Still for that read-out and setting: next, `CC(C)N1C(=O)N(c2ccccc2)CSC1=NC(C)(C)C`: “inactive”; `COC(=O)COc1ccc(Cl)cc1Cl`: “inactive”.

The target of a further assay is Muscarinic acetylcholine receptor M1 (Homo sapiens) (UniProt P11229). Description: Cholinergic receptor muscarinic 1 (CHRM1) small molecule antagonists, cell-based qHTS assay (AID 1963588). Note: nearly all actives have a fitted effect of over 40% in size. As to conditions: CHRM1-CHO antagonist mode, calcium flux fluorescence; series mostly up to 61.5 µM. The procedure, abridged:
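CHRM1-CHO calcium-flux assay, antagonist mode. Cells were seeded 18 h, dye-loaded 1 h at 37 C and given compound for 5 min at RT, then acetylcholine was added at 50nM. FDSS fluorescence was read 3 min; 15 concentrations, three runs.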
As for `S=C=NCCc1ccccc1`, the Potency entry was “inactive”.
Still for that read-out and setting: next, `Clc1cc(Cl)c(-c2cc(Cl)c(Cl)cc2Cl)cc1Cl`: “inactive”.
Same read-out and setting: next, `Cc1nc2ccccc2c(=O)n1-c1ccccc1Cl`: “inactive”; `ClC1=C(Cl)[C@]2(Cl)[C@H]3[C@H]([C@@H]4C=C[C@H]3C4)[C@@]1(Cl)C2(Cl)Cl`: “inactive”; `CC(C)[C@@H](C(=O)O[C@@H](C#N)c1cccc(Oc2ccccc2)c1)c1ccc(Cl)cc1`: “inactive”.
In the case of `O=C(Cl)c1ccc(Cl)cc1`, the Potency result was “inactive”.
The same measure, in the same setting: next, `CCCCOCN(C(=O)CCl)c1c(CC)cccc1CC`: “inactive”; `Nc1ccc([N+](=O)[O-])cc1Cl`: “inactive”; `CCCCP(CCCC)CCCC`: “inactive”.
Consider `CC(C)c1c(CN(C)C(C)Cc2ccccc2)n(C)n(-c2ccccc2)c1=O` (stereo not drawn), for which the Potency entry is “inactive”.
The same measure, in the same setting: to `ClC1=C(Cl)[C@]2(Cl)[C@H]3[C@H]([C@H]4C=C[C@H]3C4)[C@@]1(Cl)C2(Cl)Cl` belongs “inactive”.
On the same count and under the same terms, to `COC(=O)C(c1ccccc1)C1CCCCN1` (stereo not drawn) belongs 26.6 µM (active); to `CC(=O)[O-].CC(=O)[O-].O.O.[Cd+2]`, “inactive”; to `CN1C(=O)[C@@H](NC(=O)c2cc3ccccc3[nH]2)N=C(c2ccccc2)c2ccccc21`, “inactive”.
Still for that read-out and setting: next, `CCO[C@H]1O[C@@H]2OC3(C)CC[C@H]4[C@H](C)CC[C@@H]([C@H]1C)[C@@]24OO3`: “inactive”; `O=NN(CCO)CCO`: “inactive”; `CCOC(=O)C(Cl)Cc1cc(-n2nc(C)n(C(F)F)c2=O)c(F)cc1Cl` (stereo not drawn): “inactive”.
With `[O-][Br+2]([O-])O`, the Potency result was “inactive”.
The same measure, in the same setting: next, `Nc1c(Cl)c(F)nc(OCC(=O)O)c1Cl`: “inactive”; `OC(Cc1ccccc1Cl)(Cn1[nH]cnc1=S)C1(Cl)CC1` (stereo not drawn): “inactive”; `N#CC(C#N)=C(C#N)C#N`: “inactive”.
Still for that read-out and setting: to `COCC(C)N(C(=O)CCl)c1c(C)csc1C` (stereo not drawn) belongs “inactive”; to `N[C@@H](Cc1ccc(Oc2cc(I)c(O)c(I)c2)c(I)c1)C(=O)O`, “inactive”.
On the same count and under the same terms, to `CCOc1cc(Oc2ccc(C(F)(F)F)cc2Cl)ccc1[N+](=O)[O-]` belongs “inactive”; to `Cc1ccc([N+](=O)[O-])[c]2c1[O][Hg]2`, “inactive”; to `CC1(C)C(C(=O)OC(C#N)c2cccc(Oc3ccccc3)c2)C1(C)C` (stereo not drawn), “inactive”.
Take `CCCN(CC1CC1)c1c([N+](=O)[O-])cc(C(F)(F)F)cc1[N+](=O)[O-]`: the Potency result was “inactive”.
On the same count and under the same terms, next, `COC1=CC(=O)O[C@@H](/C=C/c2ccc3c(c2)OCO3)C1`: “inactive”; `Brc1ccc(Oc2ccc(Br)cc2Br)c(Br)c1`: “inactive”.
Same read-out and setting: next, `CC(C)N1C(=O)N(c2ccccc2)CSC1=NC(C)(C)C`: “inactive”.
The same measure, in the same setting: next, `COC(=O)COc1ccc(Cl)cc1Cl`: “inactive”.

Another assay has the same target. Description: Cholinergic receptor muscarinic 1 (CHRM1) small molecule agonists, cell-based qHTS assay (AID 1963589). Note: nearly all actives have a fitted effect of over 35% in size. Particulars: CHRM1-CHO cells, agonist mode, calcium flux fluorescence; series mostly up to 76.8 µM. A digest of the protocol:
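Stable CHRM1-CHO cells (human receptor) were incubated 18 h, dye-loaded for 1 h at 37 C and exposed to test compounds for agonist activity, with calcium-dependent fluorescence followed kinetically.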
In the case of `S=C=NCCc1ccccc1`, the Potency entry was “inactive”.
Still for that read-out and setting: to `Cc1nc2ccccc2c(=O)n1-c1ccccc1Cl` belongs “inactive”; to `ClC1=C(Cl)[C@]2(Cl)[C@H]3[C@H]([C@@H]4C=C[C@H]3C4)[C@@]1(Cl)C2(Cl)Cl`, “inactive”; to `CC(C)[C@@H](C(=O)O[C@@H](C#N)c1cccc(Oc2ccccc2)c1)c1ccc(Cl)cc1`, “inactive”.
Still for that read-out and setting: to `O=C(Cl)c1ccc(Cl)cc1` belongs “inactive”; to `CCCCOCN(C(=O)CCl)c1c(CC)cccc1CC`, “inactive”.
Same read-out and setting: next, `Nc1ccc([N+](=O)[O-])cc1Cl`: “inactive”; `CCCCP(CCCC)CCCC`: “inactive”.
Turning to `ClC1=C(Cl)[C@]2(Cl)[C@H]3[C@H]([C@H]4C=C[C@H]3C4)[C@@]1(Cl)C2(Cl)Cl`, the Potency entry was “inactive”.
`COC(=O)C(c1ccccc1)C1CCCCN1` (stereo not drawn): the Potency entry was “inactive”.
In the case of `CC(=O)[O-].CC(=O)[O-].O.O.[Cd+2]`, the Potency result is “inactive”.
In the case of `CN1C(=O)[C@@H](NC(=O)c2cc3ccccc3[nH]2)N=C(c2ccccc2)c2ccccc21`, the Potency entry is “inactive”.
The same measure, in the same setting: to `CCO[C@H]1O[C@@H]2OC3(C)CC[C@H]4[C@H](C)CC[C@@H]([C@H]1C)[C@@]24OO3` belongs “inactive”; to `O=NN(CCO)CCO`, “inactive”; to `CCOC(=O)C(Cl)Cc1cc(-n2nc(C)n(C(F)F)c2=O)c(F)cc1Cl` (stereo not drawn), “inactive”.
Still for that read-out and setting: to `[O-][Br+2]([O-])O` belongs “inactive”; to `Nc1c(Cl)c(F)nc(OCC(=O)O)c1Cl`, “inactive”.
The same measure, in the same setting: next, `OC(Cc1ccccc1Cl)(Cn1[nH]cnc1=S)C1(Cl)CC1` (stereo not drawn): “inactive”.
With `CC1COC(Cn2cncn2)(c2ccc(Oc3ccc(Cl)cc3)cc2Cl)O1` (stereo not drawn), the Potency result is “inactive”.
As for `COCC(C)N(C(=O)CCl)c1c(C)csc1C` (stereo not drawn), the Potency entry is “inactive”.
On the same count and under the same terms, to `CCOc1cc(Oc2ccc(C(F)(F)F)cc2Cl)ccc1[N+](=O)[O-]` belongs “inactive”.
`CC(Cc1ccccc1)NCCn1cnc2c1c(=O)n(C)c(=O)n2C` (stereo not drawn): the Potency entry is “inactive”.
On to `Cc1ccc([N+](=O)[O-])[c]2c1[O][Hg]2`, for which the Potency is 23.9 µM (active).
On the same count and under the same terms, next, `CC1(C)C(C(=O)OC(C#N)c2cccc(Oc3ccccc3)c2)C1(C)C` (stereo not drawn): “inactive”.
On the same count and under the same terms, to `C=C(C)C(=O)[O][Sn]([CH2]CCC)([CH2]CCC)[CH2]CCC` belongs 9.77 µM (active).
On the same count and under the same terms, to `COC1=CC(=O)O[C@@H](/C=C/c2ccc3c(c2)OCO3)C1` belongs “inactive”.
On to `Brc1ccc(Oc2ccc(Br)cc2Br)c(Br)c1`, for which the Potency entry was “inactive”.
The same measure, in the same setting: to `CC(C)N1C(=O)N(c2ccccc2)CSC1=NC(C)(C)C` belongs “inactive”; to `COC(=O)COc1ccc(Cl)cc1Cl`, “inactive”.

Values taken from PubChem BioAssay (Tox21).
